Test results published in PubChem BioAssay AID651820 (National Center for Advancing Translational Sciences (NCATS), 2012).
Among all 340,000 compounds or so, about 12,000 (3.5%) were called active. Another 18% or so got no clear call; they are omitted. The entries come from a sample that favours actives as a whole. Values without a mark were called inactive. The call rests on the fitted dose curve; in most records, active means well fitted inhibition curve with a large enough effect; inconclusive means small, poorly fitted or top-dose-only effect, or another doubt; inactive means no such curve, though single readings can be large or run the other way.

assay: qHTS Assay for Inhibitors of Hepatitis C Virus (HCV); settings: Huh7.5.1 HCVcc-Cre infection, luciferase reporter, 44 h; series mostly up to 41.8 µM; activity change, negative = inhibition: at the top concentration
Method in brief: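 Cells seeded at 1,000/well and cultured 4 h, then compounds added followed by HCVcc-Cre virus (~0.5 moi). After 44 h further culture, luciferase substrate was added, plates held 15 min at room temperature, and luminescence read for 15 sec.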
On the % scale 0 is the no-effect control and ±100 the full control effect; potency means the concentration at half of the fitted maximal effect.

| SMILES | Potency | activity change, negative = inhibition [%] |
| --- | --- | --- |
| Cc1ccccc1NC(=O)Cc1nc(COC(=O)c2ccc(C(F)(F)F)cc2)cs1 | – | -7.12 |
| C=CCOc1cccc(C2C(C(=O)c3ccc(C)o3)=C(O)C(=O)N2c2nnc(C)s2)c1 (centres undefined) | – | 3.6 |
| O=C(C1CCCN(S(=O)(=O)c2ccccc2)C1)N1CCN(c2ccc(F)cc2)CC1 (centres undefined) | 20 µM (active) | – |
| CC(=O)Nc1ccc(-c2csc(NC=C3C(=O)OC(C)(C)OC3=O)n2)cc1 | – | -9.72 |
| COc1cccc(NC(=O)CN(C)C(=O)c2cc(C3CC3)nn2-c2ccccc2)c1 | – | -21.5 |
| O=c1[nH]c(=S)[nH]c(O)c1/C=C1\C=Nc2ccccc21 | – | 23.1 |
| Cc1ccc(S(=O)(=O)CCC(=O)OCC(=O)N(C)Cc2ccccc2)cc1 | – | 10.4 |
| CC(C)NC(=S)N1CCN(C(c2ccccc2)c2ccccc2)CC1 | – | -7.24 |
| Cc1noc(C)c1C(=O)OC(C)C(=O)Nc1ccc2c(c1)OCO2 (centres undefined) | – | 7.1 |
| CCOC(=O)CSc1nnc(CNc2ccc(F)cc2)o1 | – | 2.35 |
| Cc1ccc(CNC(=O)Cn2cnc3c(NCc4ccccc4)ncnc32)o1 | – | -2.28 |
| COc1ccc(C(=O)COC(=O)C(O)c2ccccc2)c(OC)c1 (centres undefined) | – | 3.53 |
| CC(=O)N1c2ccc(S(=O)(=O)N3CCCC(C(=O)NCc4ccc(Cl)cc4)C3)cc2CC1C (centres undefined) | 5.62 µM (active) | – |
| CCOc1ncccc1C(=O)Nc1ccc(S(=O)(=O)Nc2nc(C)cc(C)n2)cc1 | – | 9.65 |
| Cc1noc(C)c1S(=O)(=O)N1CCCC(C(=O)Nc2nccs2)C1 (centres undefined) | – | 0.314 |
| Cc1cccc(NC(=S)N(CCN(C)C)C(C)c2ccco2)c1 (centres undefined) | – | 21.8 |
| CCOc1c2ccc(C(=O)NC3CCCc4ccccc43)cc2nn1CC (centres undefined) | 3.55 µM (active) | – |
| CCCc1nc(NCc2ccc3c(c2)OCO3)c2nnn(Cc3ccccc3Cl)c2n1 | – | 9.92 |
| CC(C)(C)c1ccc(Oc2ccc(N)cc2)cc1 | 3.55 µM (active) | – |
| CCOC(=O)c1cc(=O)c2ccc(OCc3ccccc3)cc2o1 | – | 23.8 |
| COc1ccc(-n2c(-c3ccc(OC)c(OC)c3)n[nH]c2=S)cc1 | – | 5.22 |
| CCC(=O)Nc1ccc(C(=O)CSc2nnc(CNc3ccc(Cl)cc3)o2)cc1OC | 5.01 µM (active) | – |
| CC(C)(C)OC(=O)N[C@H](C(=O)OC(C)(C)C)c1ccc(Br)cc1 | – | -6.12 |
| CNC(=O)C1CC(=O)N(c2ccc(OCC(=O)Nc3ccccc3C)cc2)C1 (centres undefined) | – | -3.97 |
| COc1ccc(CN2C(CC(=O)Nc3cccnc3)c3ccc(C(F)(F)F)cc3S2(=O)=O)cc1 (centres undefined) | – | 5.53 |

| SMILES | Potency | activity change, negative = inhibition [%] |
| --- | --- | --- |
| CC(C(=O)NC1CCCC1)N1CCN(S(=O)(=O)c2ccccc2Cl)CC1 (centres undefined) | – | 9.79 |
| COc1cccc(CNc2nc(C(F)(F)F)nc3ccccc23)c1 | 5.62 µM (active) | – |
| COc1ccc(-c2nnc(SCC(=O)c3cccs3)o2)c(OC)c1 | – | -14.7 |
| Cc1c(NS(=O)(=O)c2cc(C(=O)NCCc3ccc(F)cc3)cc(Cl)c2Cl)c(=O)n(-c2ccccc2)n1C | – | 14.6 |
| CCc1ccc(-n2c(SCc3cc(=O)n4cc(Br)ccc4n3)nc3[nH]ncc3c2=O)cc1 | 10 µM (active) | – |
| C[C@]12CCC(=O)C=C1C=CC1C2CC[C@@]2(C)C1CC[C@@]21CCC(=O)O1 (some centres undefined) | – | -13.4 |
| O=C(OCC(=O)N1CCCCCC1)c1ccc(Br)c(S(=O)(=O)N2CCOCC2)c1 | – | -0.643 |
| COc1ccc(CCNC(=O)CS(=O)(=O)Cc2nc(-c3ccc(C)cc3)oc2C)cc1OC | – | -21.3 |
| Cc1ccc(Cc2cnc(NC(=O)/C(C#N)=C/c3ccc(-c4cccc([N+](=O)[O-])c4)o3)s2)cc1 | – | -8.13 |
| O=C(CNC(=O)c1ccc(F)cc1)c1ccccc1 | – | 12.2 |
| Cc1nn(Cc2ccccc2)c(C)c1C(=O)NCCN1C(=O)S/C(=C\c2ccc(F)cc2)C1=O | – | -17.6 |
| Cn1nnnc1SCC(=O)Nc1nc2ccccc2s1 | – | -9.51 |
| CSc1ncnc2sc(C)c(C)c12 | – | -8.32 |
| O=C(/C=C/c1ccc(OCc2c(F)cccc2Cl)cc1)N1CCOCC1 | – | 4.94 |
| CCCn1c(C)cc(/C=C(\C#N)C(=O)OCC(=O)N(C)c2c(N)n(Cc3ccccc3)c(=O)[nH]c2=O)c1C | – | -12.5 |
| CC(=O)NCCc1nc2cc(NC(=O)c3ccccc3)ccc2n1C | – | 10.2 |
| O=C(c1cccnc1)N(Cc1ccccc1)C(=O)c1cccnc1 | – | 7.13 |
| COc1ccc(/C=C(\NC(=O)c2ccccc2)C(=O)NCCN2CCOCC2)cc1OC | – | 11.8 |
| CC(C)(C)OC(=O)NNc1c2ccccc2nc2ccccc12 | 2.82 µM (active) | – |
| N#C/C(=C1\CCCN1)c1nc(-c2ccccc2)cs1 | 6.31 µM (active) | – |
| COc1ccc(S(=O)(=O)NC(C)C(=O)N2CCCCCC2)cc1 (centres undefined) | – | 4.24 |
| O=C(N/N=C/c1sc(N2CCCCC2)nc1-c1cccs1)c1cccnc1 | 11.2 µM (active) | – |
| CCOc1ccc2nc(N(CCN(C)C)C(=O)c3ccc4ccccc4c3)sc2c1 | – | -27.4 |
| COc1ccc(/C=N/NS(=O)(=O)c2ccc(NC(C)=O)cc2)cc1 | – | -10.6 |
